# D1 agonist: human D1 receptor agonism. P21728. HEK293 T-REx D1 cells, calcium flux, agonist mode. actives 1% (n = 360,000). activation, % at 2 µM. AID 504660; in the data active means activation above about 30%; further: 0% is about no effect
# Target sequence (P21728 whole entry, looked up): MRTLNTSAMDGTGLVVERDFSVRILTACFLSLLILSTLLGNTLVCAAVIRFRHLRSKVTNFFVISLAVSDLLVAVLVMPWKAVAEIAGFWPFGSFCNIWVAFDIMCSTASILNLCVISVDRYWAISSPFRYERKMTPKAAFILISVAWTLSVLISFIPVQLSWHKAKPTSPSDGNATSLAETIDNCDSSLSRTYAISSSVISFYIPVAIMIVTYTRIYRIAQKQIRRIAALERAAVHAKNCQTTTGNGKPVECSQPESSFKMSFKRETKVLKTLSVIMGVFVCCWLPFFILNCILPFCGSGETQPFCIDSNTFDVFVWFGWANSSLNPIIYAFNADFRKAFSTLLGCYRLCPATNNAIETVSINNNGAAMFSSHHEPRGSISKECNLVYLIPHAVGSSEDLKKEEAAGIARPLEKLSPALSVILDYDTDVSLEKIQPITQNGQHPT
#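 Tetracycline-induced HEK293 TREx D1 cells, force-coupled to calcium signalling, were dye-loaded with a no-wash calcium kit. Compound was pin-added after a 10 s baseline. Fluorescence was read kinetically at 1 cycle/s for 180 s, with calcium rises flagged as agonism.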
# D1 antag: blocks dopamine activation of the human D1 receptor | P21728 | HEK293 TREx D1 cells, calcium flux, dopamine EC80; active compounds read low | activity change, negative = inhibition, % at 10 µM | actives 3.2% (n = 360,000) | AID 504652; in the data active means activity change below about -30%; further: on the % scale 0 is the no-effect control and ±100 the full control effect
#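 Allosteric or orthosteric antagonism assessed as attenuation of the calcium response to EC80 dopamine, added 180 s after compound, in induced HEK293 Trex D1 cells loaded with no-wash calcium dye.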
# D3 antag: blocks the human D3 dopamine receptor; AID 652054; actives 2.5% (n = 360,000); P35462; D3R cells, DiscoveRx beta-arrestin luminescence, antagonist mode; active compounds read low; max response, negative = inhibition, %; in the data active means max response below about -50%; inconclusive means no clear call, values can overlap the other calls; further: on the % scale 0 is the no-effect control and ±100 the full control effect
#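 Cells expressing the human receptor were seeded at 1500 cells/well, incubated overnight at 37 degrees C in 5% CO2, then exposed to library compounds with dopamine controls for 90 minutes at 37 degrees C before luminescent detection.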
# D3 ag: D3 dopamine receptor (human) agonism | AID 652048 | P35462 | D3R DiscoveRx beta-arrestin cells, luminescence, 90 min | actives 0.58% (n = 410,000) | max activation, %; in the data active means max activation above about 30%; further: 0% is about no effect
#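 Agonist-mode cell screen: cells plated at 1500/well and incubated overnight at 37 °C, then exposed to library compounds for 90 min at 37 °C. Detection reagent was added for 30–60 min at room temperature, and luminescence was read.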
# D1 PAM: potentiators of human D1 dopamine receptor; HEK293 TREx D1 cells, calcium flux, dopamine EC20 potentiation; potentiation, % at 10 µM; actives 0.036% (n = 360,000); AID 504651; in the data active means potentiation above about 30%; further: 0% is about no effect
# Active calls of the source: *; ? = inconclusive; . = no result shown; ! = not confirmed by another sample. In the library only some 6.1% were active in any assay of this set; here they are far more common.
SMILES,D1 agonist,D1 antag,D3 antag,D3 ag,D1 PAM
CCOC(=O)C1=NN(C(=O)c2ccc(C)cc2)C(O)(c2ccc(Cl)cc2)C1 (centres undefined),158.0*,-28.4,-57.3*,-8.7,3.2
Clc1ccc2nc(CN3CCCCCC3)cn2c1,7.7,-1.8,-84.8*,-5.0,-11.4
CC1CN(Cc2c(O)ccc3c2oc(=O)c2ccccc23)CC(C)O1 (centres undefined),2.4,-7.8,-66.2*,-30.4,6.0
COc1cc(OC)cc(-c2nnc(SCc3c(F)cccc3Cl)o2)c1,11.9,-33.0*,24.8,21.0,-9.7
O=C(Oc1ccc2ccccc2c1Br)N1CCCCCC1,2.1,-0.3,?,-1.8,-4.0
CC12CCC(C(=O)N(CCCCN3CCN(Cc4ccccc4)CC3)C1=O)C2(C)C (centres undefined),1.1,2.0,-74.3*,-11.0,-8.6
CCN1/C(=C\C=C(C(C)=O)C(C)=O)Sc2ccccc21,80.2*,12.4,6.7,-0.3,-3.9
CCCCCCn1cc(CN2CC(N3CCCC3)CS2(=O)=O)nn1 (centres undefined),.,.,19.6,7.3,.
CN1C(=O)c2ccccc2Sc2ccc(NC(=O)Nc3ccccc3F)cc21,0.5,4.1,.,-9.4,4.0
COc1ccccc1CNS(=O)(=O)c1ccc(-n2cnnn2)c(OC)c1,8.4,-18.5,4.7,2.6,.
Cc1c(C(=O)Nc2ccc(F)cc2)sc2nc[nH]c(=O)c12,2.2,-20.3,.,-14.5,-6.2
COc1ccc(-c2cc(C(F)(F)F)c3c(N)c(C(=O)NCCSC)sc3n2)cc1,31.1*,3.5,28.5,6.7,5.2
O=C(Nc1nnc2n1CCS2)c1ccc(F)cc1F,0.3,7.9,.,0.7,3.4
O=C(NCC(O)c1ccccc1)c1ccc(Cl)c(S(=O)(=O)N2CCCC2)c1 (centres undefined),13.9,-31.0*,-1.3,-9.2,-8.7
Brc1ccc(OCCCCN2CCCCC2)cc1,7.8,-17.5,-55.4*,-6.5,1.7
CCOC(=O)c1c(-c2ccc(C)cc2)csc1NC(=O)c1cc(=O)c2cc(C)cc(C)c2o1,1.6,8.4,.,1.8,-2.1
COc1cc(Cl)ccc1OCc1cc(C(=O)N2C[C@H]3CC[C@H]2C3)no1,3.5,-6.1,2.5,-1.1,-14.1
CCN(CC)CC#CCC(C)(c1ccccc1)c1ccccc1,8.4,3.7,-55.1*,-54.0,-0.1
COc1ccc(C(=O)NCCc2nc3cc([N+](=O)[O-])ccc3n2C)cc1,-0.4,-9.1,-112.6*,-20.6,-1.4
O=C(CCc1nc2ccccc2c(=O)[nH]1)OCc1ccc(-c2ccccc2)cc1,2.9,-38.9*,-20.7,-28.1,-3.0
CCN1C(=O)[C@@H]2[C@H](C1=O)[C@@H]1C(=O)Nc3ccccc3C(=O)N1[C@@H]2c1ccc(OC)cc1,1.9,-9.2,-6.6,35.4*,-2.0
CSc1ccc(S(=O)(=O)NCC(=O)OCC(=O)N(C)Cc2ccccc2)cc1[N+](=O)[O-],14.3,-23.1,-24.1,-6.3,-6.5
Oc1ccc(CCNc2ncnc3ccc(Cl)cc23)cc1,6.9,-40.2*,51.2,51.7*,-8.6
Cc1ccc(S(=O)(=O)N2CCN(CC3CC4C=CC3C4)CC2)cc1 (centres undefined),0.3,3.0,-25.0,-8.0,-7.1
N#C/C(=C/c1ccc(Sc2nc3ccccc3[nH]2)o1)c1cccc(F)c1,8.4,-5.3,5.8,2.4,-1.2
SMILES,D1 agonist,D1 antag,D3 antag,D3 ag,D1 PAM
COc1ccc(-c2noc(-c3ccc(NCC4CCCO4)c([N+](=O)[O-])c3)n2)cc1 (centres undefined),3.3,-57.6*,.,9.0,-2.4
CCOc1cccc(CC(=O)N2CCc3c([nH]c4ccccc34)C2c2ccc(Cl)cc2)c1OCC (centres undefined),2.2,-86.5*,.,-6.2,-3.3
CCOC(=O)C1(CCc2ccccc2)CCN(Cc2cc(OC)c(OC)cc2OC)CC1,3.9,-36.7*,-13.0,-12.0,1.9
Cc1ccc(-n2cc(CNCCc3cscn3)c(-c3ccc(F)cc3)n2)cc1,12.0,29.0,-14.5,-36.4,-3.0
O=C(NCCO)c1nc2ccccc2s1,0.0,3.9,5.8,1.2,-0.5
CC(CCN1CCN(c2ccc(F)cc2)CC1)c1ccccc1 (centres undefined),7.2,-61.7*,-76.4*,-33.7,-0.4
COc1ccccc1Nc1ccc(C(=O)O)cc1[N+](=O)[O-],4.0,-17.3,-58.9*,-16.9,-14.7
Cc1c(C(=O)OCCN2CCCCC2)oc2ccccc12,2.2,-4.5,-61.2*,-4.4,0.6
CCn1c(CNC(=O)c2ccccc2F)cc2cc(C)ccc21,2.8,-8.4,3.2,8.1,3.1
CC(C)(C)c1cc(NC(=O)C2(C)CCN2C(=O)c2ccccc2CCc2ccccc2)no1 (centres undefined),.,.,121.4,4.8,.
CN(C)CCN(Cc1ccco1)C(=O)c1oc2ccccc2c1NC(=O)c1cccc(F)c1,66.2*,-16.1,.,-33.2,3.6
O=C(c1cc2ccccc2o1)N1CCN(C/C=C/c2ccccc2)CC1,1.6,-29.0,-78.1*,-18.6,-9.2
Cc1ccc(NC(=O)C2(c3cccs3)CCOCC2)cc1Cl,-3.5,.,.,-12.7,0.8
CCN(CC)Cc1csc(C(N)=O)c1,6.1,5.8,-52.8*,5.2,-1.6
CC(C)c1cc(C(N)=O)c(NC(=O)C2CCC2)s1,2.2,3.7,-9.0,36.5*,-1.8
CC(=O)Nc1sc2c(c1C(c1cccc(Cl)c1)N1CCN(CCO)CC1)CCCC2 (centres undefined),14.9,-30.1*,?,-10.7,-4.9
Cc1ccc([N+](=O)[O-])cc1NC(=O)C(C)N1CCCCC1 (centres undefined),-0.4,1.9,-23.7,-28.8,-8.7
Clc1ccccc1OCCCCN1CCCC1,1.8,7.9,-85.1*,-29.4,-10.2
O=S(=O)(NCCSc1nc2ccccc2o1)c1ccccc1,7.3,-33.3*,12.6,-2.6,-2.6
O=C(C1CCCN(Cc2cccc(F)c2)C1)N1CCCCC1 (centres undefined),1.0,-10.3,-73.3*,-8.4,-3.1
CNC(=O)c1ccccc1Sc1ccc2c(/C=C/c3ccccn3)n[nH]c2c1,.,.,.,5.9,.
Cc1c(C(=O)c2ccc3c(c2)OCO3)ccc2c1OCO2,.,.,5.8,1.9,.
Fc1ccccc1NC(=S)N/N=C/c1ccccc1Br,-2.8,34.2,-78.6*,-20.3,1.3
Clc1ccc(CCNC(c2cccc(Cl)c2)c2nnc(-c3ccccc3)o2)cc1 (centres undefined),24.1,11.4,.,-3.0,-0.7
Clc1nssc1=Nc1ccc(Br)cc1,33.9*,-10.9,4.8,5.4,-5.8
O=C1/C(=C/c2ccc(O)cc2)SC(=S)N1CC1CCCO1 (centres undefined),48.8*,-2.6,-24.3,-0.9,-0.2
CCCN1CCN(CCCNC(=O)c2ccc(CS(=O)c3ccccc3C)o2)CC1 (centres undefined),5.0,4.0,-4.2,-5.0,-5.8
CCc1ccc(NC(=S)N2CCN(c3cccc(OC)c3)CC2)cc1,9.0,-31.3*,-5.4,-5.2,-5.2

# Source: PubChem BioAssay
